“And” between values parts separate entries of the source, which are not always exact repeats. Equal entries are not always repeated. For some assays here: Results with a measured potency or affinity are listed apart. The source made the active and inactive calls.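 Rule for the calls, unless noted: active = thallium flux through the channel raised or lowered by more than 3 SD from vehicle-only wells, actives on both sides; inactive = the rest.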
Experiments:
[1] = P. berghei load reduction in hepatocytes – cell-based, HepG2, luciferase luminescence, HepG2 viability, primary screen (AID 624349; in the data active = parasite load remaining mostly below about 12%, no sharp cut-off; inactive = mostly above about 10%;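 note: 100% = mean of DMSO negative control wells on the same plate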); details: P. berghei liver stage in HepG2, luciferase luminescence, concentration not given here; parasite load remaining: stronger effect = lower value; viability: measured here: HepG2 viability without parasites
[2] = signal quenchers or enhancers, Cy5 substrate/SSB – biochemical, NIH Clinical Collection, E. coli SSB, artefact control for HCV NS3 helicase inhibitor project (AID 743268; call rule not given here); details: Cy5-oligo bound E. coli SSB, fluorescence interference
[3] = modulation of C. elegans fzo-1 (AID 1259413; call rule not given here;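 note: fzo-1 mutant C. elegans worms in liquid wells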); details: C. elegans fzo-1 modulator screen, mean read-out; stronger effect = higher value
F380Y/beta1 = assay: BK channel mutant inhibitors and activators – cell-based, U2OS BacMam, thallium flux, beta subunits, selectivity assay, profiling panel (AID 1259406); details: U2OS BacMam BK variants, at 30 µM;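 note: initial slope of Thallos dye fluorescence rise after thallium is added; log ratio against the mean of 0.3% DMSO vehicle wells on the same plate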
F380Y/beta4 = assay: as above; details: U2OS BacMam BK variants, at 30 µM
R275C = assay: as above; details: U2OS BacMam BK variants, at 30 µM
R275C/beta1 = assay: as above; details: U2OS BacMam BK variants, at 30 µM
R275C/beta2Delta = assay: as above; details: U2OS BacMam BK variants, at 30 µM
R275C/beta4 = assay: as above; details: U2OS BacMam BK variants, at 30 µM
R275C/Slo1WT/beta2 = assay: as above; details: U2OS BacMam BK variants, at 30 µM
[4] = galactose survival enhancers in mitochondrial complex I cybrids – cell-based, galactose medium, ATP luminescence, primary screen (AID 1645843;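 active = z-score of at least 1.8 in each of two replicates, scored against plate mean and spread of sample wells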;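 note: positive z means more ATP and so rescue of galactose-driven cybrid death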); details: complex I mutant cybrid cells, 72 h, stronger effect = higher value
[5] = compounds altering viability of human ES cells (AID 493140; call rule not given here;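 note: cells exposed to compounds for four days before counting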); details: human embryonic stem cell survival screen; stronger effect = higher value
[6] = blockers of polyQ-driven CASP3 activation – cell-based (AID 1583); details: polyglutamine-induced caspase-3 activation, cell assay; stronger effect = higher value;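 tested at 10 µM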
[7] = yeast 75Q aggregation reduction – 75Q-TubU reporter (AID 1593); details: Yeast 75Q polyglutamine aggregation reporter
[8] = restoration of touch response, mutant HTT neurons – whole organism, C. elegans mechanosensory neurons, N-terminal huntingtin (AID 1599); details: C. elegans polyQ-huntingtin mechanosensory neurons, stronger effect = higher value
[9] = blockers of cytochrome c efflux from mitochondria – biochemical, purified mitochondria (AID 1603); details: stronger effect = lower value;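 note: mouse liver mitochondria challenged with calcium chloride; signal normalized to the plate average as 100%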
[10] = polyglutamine aggregate formation blockers (AID 1604); details: polyglutamine-induced protein aggregation inhibition assay; stronger effect = higher value; tested at 2.5 µM
[11] = glutamate transport activators, MN-1 cells, MN-1 cell line (AID 1612); details: MN-1 motor neuron cells, stronger effect = higher value;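 note: tested at 1 µM final; 0% = mean of DMSO vehicle wells on each plate; positive means more glutamate uptake than control and negative means less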
[12] = 75Q-TubH aggregate inhibition, S. cerevisiae, yeast (AID 1616); details: S. cerevisiae 75Q-TubH polyglutamine aggregation suppression; stronger effect = higher value

Structure (SMILES)	parasite load remaining [1]	viability [1]	fluorescence ratio [2]	mean signal [3]	log fold change Tl+ flux (F380Y/beta1)	log fold change Tl+ flux (F380Y/beta4)	log fold change Tl+ flux (R275C)	log fold change Tl+ flux (R275C/beta1)	log fold change Tl+ flux (R275C/beta2Delta)	log fold change Tl+ flux (R275C/beta4)	log fold change Tl+ flux (R275C/Slo1WT/beta2)	z-score [4]	survival [5]	inhibition [6]	score [7]	rescue above control [8]	cytochrome c release ratio [9]	inhibition of aggregation [10]	glutamate uptake change [11]	aggregation suppression score [12]
OCCN1C[C@H](O)[C@@H](O)[C@H](O)[C@H]1CO	103% (inactive)	80%	1.05 (inactive)	232 (inactive)	-0.0621 (inactive)	-0.0159 (inactive)	-0.0048 (inactive)	-0.0736 (inactive)	-0.00824 (inactive)	-0.031 (inactive)	-0.0316 (inactive)	–	–	–	–	–	–	–	–	–
C[C@]12CCC(=O)C=C1CC[C@@H]1[C@@H]2[C@@H](O)C[C@@]2(C)[C@H]1CC[C@]2(O)C(=O)COC(=O)CCC(=O)O	82.9% (inactive)	105%	0.99 (inactive)	257 (inactive)	-0.0186 (inactive)	0.0128 (inactive)	0.0834 (inactive)	0.0319 (inactive)	0.0103 (inactive)	-0.0484 (inactive)	-0.0271 (inactive)	-0.315 (inactive)	–	–	–	–	–	–	–	–
CCOc1ccc2ccccc2c1C(=O)N[C@@H]1C(=O)N2[C@@H]1SC(C)(C)[C@@H]2C(=O)O	85.4% (inactive) and 87.9% (inactive)	103% and 91.5%	1.06 (inactive)	253 (inactive)	-0.0293 (inactive)	-0.0322 (inactive)	-0.00323 (inactive)	0.00845 (inactive)	0.0249 (inactive)	-0.041 (inactive)	0.0157 (inactive)	0.835 (inactive)	3.33 (inactive)	–	–	–	–	–	–	–
CCCSc1ccc2nc(NC(=O)OC)[nH]c2c1	–	–	1.01 (inactive)	254 (inactive)	-0.0515 (inactive)	-0.0654 (inactive)	0.0372 (inactive)	0.0301 (inactive)	0.0234 (inactive)	-0.0656 (inactive)	-0.017 (inactive)	0.56 (inactive) and -0.955 (inactive)	0.917 (inactive)	25.8%	0.16	-16.6	0.88	11.8%	21.4%	0.174
C[C@H](CCC(=O)O)[C@H]1CC[C@H]2[C@@H]3C(=O)C[C@@H]4CC(=O)CC[C@]4(C)[C@H]3CC(=O)[C@]12C	41.4% (inactive) and 59.6% (inactive)	47.4% and 73.1%	0.97 (inactive)	247 (inactive)	-0.0273 (inactive)	-0.0104 (inactive)	-0.000869 (inactive)	-0.0193 (inactive)	-0.00319 (inactive)	0.0134 (inactive)	-0.0176 (inactive)	–	–	–	–	–	–	–	–	–
c1ccc2c(CC3=NCCN3)cccc2c1	–	–	1.03 (inactive)	245 (inactive)	0.0282 (inactive)	0.0394 (inactive)	-0.0401 (inactive)	-0.0378 (inactive)	0.00508 (inactive)	-0.0196 (inactive)	-0.0172 (inactive)	0.47 (inactive) and 0.505 (inactive)	12.7 (inactive)	16.4%	1.41	-1.7	1.14	79.6%	-6.49%	1.49
Cc1onc(-c2ccccc2)c1-c1ccc(S(N)(=O)=O)cc1	163% (inactive) and 88.9% (inactive)	90.7% and 71.3%	1 (inactive)	275 (inactive)	0.0307 (inactive)	0.0618 (inactive)	0.0179 (inactive)	0.0767 (inactive)	0.0842 (inactive)	0.0327 (inactive)	-0.0445 (inactive)	-0.505 (inactive)	–	–	–	–	–	–	–	–
Nc1nc2ncc(CNc3ccc(C(=O)N[C@@H](CCC(=O)O)C(=O)O)cc3)nc2c(=O)[nH]1	–	–	0.95 (inactive)	246 (inactive)	-0.0026 (inactive)	0.025 (inactive)	-0.0335 (inactive)	0.00862 (inactive)	0.0304 (inactive)	-0.0613 (inactive)	-0.0318 (inactive)	-0.64 (inactive)	–	15.9%	1.02	-0.86	1.08	77.8%	0.74%	1.14
CCS(=O)(=O)CCn1c([N+](=O)[O-])cnc1C	–	–	0.97 (inactive)	232 (inactive)	0.0365 (inactive)	-0.041 (inactive)	0.0103 (inactive)	-0.0101 (inactive)	-0.0183 (inactive)	-0.0453 (inactive)	-0.0158 (inactive)	0.655 (inactive) and 0.575 (inactive)	3.33 (inactive)	–	–	–	–	–	–	–
C[C@]12CCC(=O)C=C1CC[C@@H]1[C@@H]2[C@@H](O)C[C@@]2(C)[C@H]1CC[C@]2(O)C(=O)CO	–	–	0.95 (inactive)	278 (inactive)	0.0243 (inactive)	0.00205 (inactive)	-0.0265 (inactive)	-0.0128 (inactive)	0.0134 (inactive)	-0.0399 (inactive)	0.0266 (inactive)	0.565 (inactive) and 0.385 (inactive) and -0.22 (inactive)	5.5 (inactive)	–	–	–	–	–	–	–
CCC(=O)O[C@]1(C(=O)CCl)[C@@H](C)C[C@H]2[C@@H]3CCC4=CC(=O)C=C[C@]4(C)[C@@]3(F)[C@@H](O)C[C@@]21C	49% (inactive) and 35.1% (inactive)	110% and 128%	1.01 (inactive)	–	0.254 (active)	0.236 (active)	-0.00176 (inactive)	0.13 (active)	0.172 (active)	0.386 (active)	0.0324 (inactive)	-1.34 (inactive) and 0.04 (inactive)	–	–	–	–	–	–	–	–
CC(=O)OCC(=O)[C@@]12OC(C)(C)O[C@@H]1C[C@H]1[C@@H]3C[C@H](F)C4=CC(=O)C=C[C@]4(C)[C@@]3(F)[C@@H](O)C[C@@]12C	84.8% (inactive) and 108% (inactive)	105% and 96.2%	1.05 (inactive)	–	0.0412 (inactive)	0.048 (inactive)	-0.038 (inactive)	-0.00722 (inactive)	-0.0403 (inactive)	0.0407 (inactive)	0.0498 (inactive)	0.355 (inactive)	3.25 (inactive)	–	–	–	–	–	–	–
CCOC(=O)N1CCC(=C2c3ccc(Cl)cc3CCc3cccnc32)CC1	39.1% (inactive) and 10.2% (inactive) and 5.21% (inactive)	101% and 59.1% and 70%	0.91 (inactive)	253 (inactive)	–	–	–	–	–	–	–	–	–	15.4%	0.8	-2.91	4.23	56.9%	-2.42%	0.519
C#C[C@]1(O)CC[C@H]2[C@@H]3CCC4=CC(=O)CC[C@@H]4[C@H]3CC[C@@]21CC	51.8% (inactive) and 75.6% (inactive) and 14.7% (inactive)	93.6% and 73.1% and 73.5%	1.02 (inactive)	–	0.149 (active)	-0.00261 (inactive)	-0.0255 (inactive)	0.00999 (inactive)	-0.0278 (inactive)	-0.0556 (inactive)	-0.0344 (inactive)	0.335 (inactive)	3.67 (inactive)	–	–	–	–	–	–	–
CCCCc1oc2ccccc2c1C(=O)c1cc(I)c(OCCN(CC)CC)c(I)c1	–	–	0.96 (inactive)	244 (inactive)	–	–	–	–	–	–	–	-1.52 (inactive) and -1.44 (inactive) and -1.87 (inactive)	3.5 (inactive)	18.6%	-1.49	0.17	0.79	28.8%	11.2%	-0.303
Nc1nc2ccc(OC(F)(F)F)cc2s1	–	–	0.95 (inactive)	260 (inactive)	–	–	–	–	–	–	–	–	22.5 (inactive)	–	–	–	–	–	–	–
CN1CCN(CCCN2c3ccccc3Sc3ccc(C(F)(F)F)cc32)CC1	–	–	0.87 (inactive)	265 (inactive)	–	–	-0.157 (active)	0.287 (active)	-0.0448 (inactive)	–	–	-1.38 (inactive) and -1.44 (inactive) and -1.35 (inactive)	1.83 (inactive)	-8.73%	1.12	0	2.01	65.5%	16.2%	1.63
C[C@@H](O)[C@H]1C(=O)N2C(C(=O)O)=C(S[C@@H]3CN[C@H](C(=O)N(C)C)C3)[C@H](C)[C@H]12	81% (inactive) and 101% (inactive) and 24.6% (inactive)	74.6% and 72.6% and 92%	1.04 (inactive)	272 (inactive)	0.00288 (inactive)	-0.00589 (inactive)	-0.0931 (inactive)	-0.0201 (inactive)	-0.042 (inactive)	0.0148 (inactive)	-0.00332 (inactive)	1.23 (inactive)	4.17 (inactive)	–	–	–	–	–	–	–
COc1ccccc1N1CCN(CCCNc2cc(=O)n(C)c(=O)n2C)CC1	53.4% (inactive) and 119% (inactive) and 80.7% (inactive)	95.1% and 83.4% and 78.9%	0.99 (inactive)	262 (inactive)	–	–	-0.0421 (inactive)	0.0413 (inactive)	0.0288 (inactive)	–	–	0.56 (inactive) and 1 (inactive) and -0.025 (inactive)	5.83 (inactive)	–	–	–	–	–	–	–
CN(C)CCOC(c1ccccc1)c1ccccc1	–	–	1.02 (inactive)	216 (inactive)	–	–	0.00435 (inactive)	0.00179 (inactive)	0.0139 (inactive)	–	–	-0.255 (inactive) and 0.81 (inactive) and 0.09 (inactive)	14 (inactive)	15.6%	1.18	-3.14	1.11	85.2%	8.03%	1.07
CC(=O)OCC(=O)[C@@]1(O)CC[C@H]2[C@@H]3CCC4=CC(=O)C=C[C@]4(C)[C@H]3[C@@H](O)C[C@@]21C	83.8% (inactive)	90.8%	0.95 (inactive)	–	0.0202 (inactive)	0.0608 (inactive)	-0.0254 (inactive)	0.0604 (inactive)	0.0146 (inactive)	0.0243 (inactive)	0.0458 (inactive)	0.085 (inactive)	–	–	–	–	–	–	–	–
O=c1n(CCCN2CCN(c3cccc(Cl)c3)CC2)nc2ccccn12	–	–	1.01 (inactive)	242 (inactive)	–	–	0.0186 (inactive)	0.025 (inactive)	0.0634 (inactive)	–	–	-0.33 (inactive) and 0.63 (inactive)	27.2 (inactive)	17.6%	1.36	8.41	1.04	-2.89%	4.27%	1.27
